Abeta rescue = qHTS for compounds that reverse cellular toxicity of Amyloid beta (A-beta) peptide in yeast: Primary Screen; hit rate 0.063% among 410,000; Potency, µM (top dose mostly 46.1 µM), usual class: activators; AID 1347071, 2019; yeast expressing A-beta42, growth rescue, OD600, 48 h; response scale: 0% DMSO, 100% iron-clioquinol control; note: nearly all actives have a fitted effect of over 55% in size
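Yeast growth medium received pinned compounds, then yeast cells expressing toxic A-beta were added; plates incubated at 30 C for 48 hr. Growth read as absorbance at 600 nm, normalized to DMSO and equimolar FeCl3 plus clioquinol controls.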
FUS yeast rescue = qHTS for Suppressors of FUS Proteinopathy: Primary screen using FUS-linked yeast assay | S. cerevisiae FUS-expressing, growth rescue, OD600, 24 h | hit rate 0.24% among 390,000 | Potency, µM (highest dose often 76.6 µM), actives largely listed as activators; note: nearly all actives have a fitted effect of over 55% in size
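Cultures pregrown in 2.5% raffinose medium are shifted to minimal medium containing 2% galactose to express toxic FUS. Compounds are tested at several concentrations. After 24hr at 30C, growth is quantified at 600 nm absorbance.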
TDP43 rescue = qHTS of TDP-43 Inhibitors. Potency, µM (series often up to 46.1 µM), hits mostly activators. hit rate 1.8% among 410,000. TDP-43 expressing yeast growth rescue, BacTiter-Glo, 24 h; note: nearly all actives have a fitted effect of over 50% in size
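In this qHTS, compounds that restore growth of yeast expressing TDP-43 appear as activators. Cells (OD600=0.02, galactose medium, raffinose-pregrown) are incubated with compound 24 hr at 30 deg C and growth is quantified by BacTiter-Glo.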
CCT chaperon mod = High-Throughput Screening for Modulators of Cytosolic Chaperonin Activity | hit rate 0.3% among 360,000 | AID 651819, 2012 | activity change, % (concentration not given with the values), hits read low | purified chaperonin ATPase assay, HTRF ADP detection, 30 min; in the data active = activity change below about -30%
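First, chaperonin was dispensed at 40 nM or 20 nM final depending on batch activity. Next, compounds were pinned at 76 uM and ATP added at 10 uM. After 30 min at 37 °C, ADP detection reagents ran 30 min at ambient temperature.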
Mm-Cpn inhibitor = Inhibitors of TCP-1 ring complex (TRiC) of Methanococcus maripaludis (MmCpn): qHTS | hit rate 0.031% among 330,000 | purified Mm-Cpn ATPase, ADP Transcreener TR-FRET | Potency, µM (top dose mostly 76.9 µM), actives largely listed as inhibitors | AID 504842, 2011; note: nearly all actives have a fitted effect of over 80% in size
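Measured: ADP formation by purified Mm-CPN. Conditions: 25 nM protein, 10 uM ATP, Tris pH 7.4 with Mg2+, K+ and DTT, 37°C for 30 min. Detection: Transcreener HTRF after 30 min at room temperature.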
aSyn rescue = qHTS of alpha-syn Inhibitors; Yeast expressing alpha-synuclein, growth rescue, BacTiter-Glo, 24 h; Potency, µM (highest dose often 46.1 µM), actives largely listed as activators; hit rate 0.14% among 370,000; AID 652106, 2013; note: nearly all actives have a fitted effect of over 65% in size
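Screening used galactose-induced yeast with toxic alpha-synuclein levels, exposed to compound for 24 hr at 30 deg C. Cell growth, read with BacTiter-Glo luminescence, gave the measured signal.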
A number is an active result; – = inactive; ? = inconclusive; · = no result given; [ ] = dose if it differs, or a comment. Only some compounds are listed: those with a hit (about 2.3% of all), similar ones and a draw of the others. Unless noted, calls come from the whole dose curve; as a rule, active = well fitted curve in the direction sought with a large enough effect; inconclusive = small, poorly fitted or top-dose-only effect, or another doubt; inactive = no such curve, though single readings can be large; an effect the other way counts as inactive or inconclusive.

SMILES	Abeta rescue	FUS yeast rescue	TDP43 rescue	CCT chaperon mod	Mm-Cpn inhibitor	aSyn rescue
CCc1ccccc1NC(=O)C1CCN(c2nn3c(=O)cc(C)nc3s2)CC1	–	–	–	·	·	·
CC(NC(=O)c1ccc(N(C)C)cc1)C1CC2CCC1C2 (configuration not stated)	–	–	–	-44	–	–
CCN=C1S/C(=C\c2cn(CC)c3ccccc23)C(=O)N1CC	–	–	18µM	–	–	–
O=C(NC1CCC1)O[C@H]1CC[C@@]23CCCN2C(=O)CCC[C@H]3C1	·	–	·	·	·	·
Cc1cc(F)ccc1-c1cc(C(=O)NCC2CCCCC2)[nH]n1	–	–	–	–	·	–
O=C(Nc1nnc(-c2ccc3c(c2)CCCC3)o1)C1COc2ccccc2O1 (configuration not stated)	?	–	18µM	–	–	6.3µM
O=C(OCn1ncc(Cl)c(Cl)c1=O)c1ccc(C(F)(F)F)cc1	–	–	4µM	–	–	–
COc1ccc(Cl)cc1Cn1c(C)c(C(=O)NCc2ccc(F)cc2)sc1=O	–	?	20µM	–	·	?
Clc1ccccc1N1CCN(C2=Nc3ccccc3Sc3ccccc32)CC1	·	–	·	·	·	·
CCN1C(=O)S/C(=C/c2cn(C)c3ccccc23)C1=O	–	–	–	–	–	–
O=c1cc2c(nn1Cc1cccc([N+](=O)[O-])c1)-c1ccccc1CC2	–	–	28µM	–	–	–
Cc1c(O)ccc2c1OC(C)(C)CC2	·	·	·	·	·	–
COc1ccc(N2CCN(S(=O)(=O)CCNC(=O)Cc3ccc(Cl)cc3)CC2)cc1	–	–	–	·	·	·
COc1ccc(Nc2cc(C)nc3ncnn23)cc1	–	–	–	–	·	–
CC(C)c1ccc(NC(=O)CSC2=Nc3ccccc3C3=NC(CC(=O)NC4CCCCC4)C(=O)N23)cc1 (configuration not stated)	–	32µM	–	·	·	·
CC1(C)CC(=O)C2=C(C1)NC(Nc1nc3ccccc3o1)=NC2c1cccc(O)c1 (configuration not stated)	·	·	·	·	·	–
O=C1C(c2ccc(F)cc2)N(CCc2ccccc2)C(=O)CN1C1CCCCCC1 (configuration not stated)	–	–	–	·	·	·
CCOc1ccccc1NC(=O)c1cc2c(C)nn(-c3ccccc3)c2s1	·	–	·	·	·	·
CCCC/C=C1/[C@H](c2ccccc2)N(C)C2=N[C@H](c3ccccc3)CC(=O)N21	·	–	·	·	·	·
CN(c1ccccc1C(=O)Nc1cccc([N+](=O)[O-])c1)S(=O)(=O)c1ccccc1	–	–	22µM	–	–	–
O=C1/C(=C/c2cccc([N+](=O)[O-])c2)CCc2ccccc21	–	·	22µM	–	–	–
CN(CC(=O)Nc1ccc(F)cc1)C(=O)c1cccc(S(=O)(=O)N2CCN(c3ccccc3)CC2)c1	–	?	–	–	–	–
CN(C)[C@@H]1CCN(c2ccc3c(c2)OCCCN(C2CC2)S3(=O)=O)C1	·	–	·	·	·	·
CCOC(=O)N/N=C/c1cn(CCCOc2ccc(C)cc2)c2ccccc12	–	·	?	–	–	–
Cc1ccc(NC(=O)c2ccccc2F)cc1S(=O)(=O)N1CCCCCC1	–	–	20µM	–	–	–
SMILES	Abeta rescue	FUS yeast rescue	TDP43 rescue	CCT chaperon mod	Mm-Cpn inhibitor	aSyn rescue
CCN(CC)S(=O)(=O)c1ccc(C)c(NC(=O)COc2ccc(Cl)cc2Br)c1	–	–	–	-56	–	–
Cc1ccc(C(=O)Nc2cccc(O)c2)cc1S(=O)(=O)N1CCCCCC1	–	–	–	–	–	–
O=C(/C=C/c1ccc(Cl)cc1)NCc1cccs1	–	–	–	–	–	–
CC(=O)N1CCN(c2c(F)c(F)c(C(F)(F)F)c(F)c2F)CC1	–	–	?	-38.0	–	–
Oc1ccc(Br)cc1-c1cc(-c2ccco2)[nH]n1	–	–	13µM	–	–	–
CCOc1ccccc1C(=O)Nc1ccccc1O	–	–	14µM	–	–	–
O=C(Nc1ncc2c(n1)-c1ccccc1CC2)c1ccccc1	–	–	13µM	–	–	–
N#CN=c1snc(-c2ccccc2)n1-c1ccc(Cl)cc1	·	·	·	·	·	–
Cc1[nH]n(-c2ccccc2)c(=O)c1Sc1ccc(Cl)cc1	–	–	–	–	–	–
COc1ccc(-c2nc3sc(CCNS(=O)(=O)c4c(C)cc(C)cc4C)c(C)n3n2)cc1	?	–	35µM	·	·	·
CCn1ncc(Br)c1C(=O)Nc1ccccc1OC	–	–	?	-35	–	–
Cc1ccc2nc(-c3ccc(C)c(NC(=O)COc4ccc(Br)cc4)c3)oc2c1	·	·	·	·	·	–
CCc1ccc2occ(CC(=O)Nc3ccccc3C(F)(F)F)c2c1	–	–	–	·	·	·
CC(=O)N1CCN(c2nc3c(F)cc(F)cc3s2)CC1	–	–	–	·	·	·
O=S(=O)(NCC(c1ccco1)S(=O)(=O)c1cccs1)c1ccccc1 (configuration not stated)	–	–	?	·	·	·
COc1ccc(C2Nc3ccccc3C(=O)N2c2ccc(Cl)cc2)cc1COc1ccc(NC(C)=O)cc1 (configuration not stated)	·	·	·	·	·	–
O=C(Cn1cc(C(=O)c2cccs2)c2ccccc21)Nc1ccc(Br)cc1	–	–	–	·	·	·
COc1cccc(Cn2c(Cn3c(-c4cnccn4)nc4ccccc43)nc3ccccc32)c1	–	–	–	–	·	–
COc1ccc(-c2cc(C(=O)NN=Cc3ccccc3[N+](=O)[O-])[nH]n2)cc1	·	–	·	·	·	·
COc1ccc(-c2cc3nc(C)n(N)c(=O)c3s2)cc1	–	–	–	–	–	–
C=C1C=C(C(F)F)n2ncc(C(=O)NCc3ccc(Cl)cc3)c2N1	·	·	·	·	·	–
CC1CCN(c2ccccc2NC(=S)NC(=O)c2cccs2)CC1	–	–	–	–	–	–
CCOc1cccc(C(=O)NC(=S)Nc2cccc(C)c2)c1	?	–	35µM	–	–	–
CC(=O)c1cccc(-c2ccnc3c2CC(C(=O)Nc2ccc(C(C)C)cc2)O3)c1 (configuration not stated)	?	–	20µM	–	·	–
CC(/C=N/NC(=O)c1cc(-c2ccncc2)nc2ccccc12)=C\c1ccco1	–	28.2µM	–	–	–	–
Cc1ccc(-c2nc(C3CCCN(S(=O)(=O)c4ccccc4)C3)no2)cc1 (configuration not stated)	·	–	·	·	·	·
COc1cc(OC)cc(-c2sc3ccc(OC)cc3c2C#CC(C)(C)O)c1	–	?	11µM	–	?	–
CCNC(=S)Nc1ccc2c(c1)c(=O)n(C)n2-c1ccc(C(C)(C)C)cc1	–	32µM	–	–	·	–
COc1ccc(-c2nc(NC(=O)CSCCO)sc2C)cc1	–	–	–	-56.0	–	–
